Test [1] in a line: NCI Yeast Anticancer Drug Screen. Data for the rad50 strain (AID 155).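 Also: 0% = growth of vehicle-only cultures of the same strain.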 The conditions noted are these: S. cerevisiae rad50 strain growth inhibition; at 50.0 µM; active compounds read high. In a few lines: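 DNA repair mutant yeast, compound exposure, growth read-out; inhibition is taken relative to vehicle.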
Test [2] can be described thus: NCI Yeast Anticancer Drug Screen. Data for the mec2-1 strain (AID 157). The conditions noted are these: S. cerevisiae mec2-1 strain, at 50.0 µM, active compounds read high. In a few lines:
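Compounds were applied to mec2-1 yeast cells. Their growth was then compared with that of vehicle-treated cultures to give growth inhibition.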

Test [3] in a line: NCI Yeast Anticancer Drug Screen. Data for the sgs1 mgt1 strain (AID 161).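 Also: 0% = growth of cultures given vehicle only.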 As to conditions: S. cerevisiae sgs1 mgt1 strain, at 50.0 µM, active compounds read high. In outline:
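Yeast cells carrying a defined DNA-repair defect were exposed to test compounds. Growth inhibition was measured relative to vehicle-treated controls.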

The nature of test [4]: NCI Yeast Anticancer Drug Screen. Data for the cln2 rad14 strain (AID 165).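 Also: 0% = growth equal to vehicle treated cultures.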 The conditions noted are these: S. cerevisiae cln2 rad14 strain, at 50.0 µM, active compounds read high. In a few lines: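 Strain: cln2 rad14 yeast, altered in cell cycle control and DNA damage repair. Read-out: growth inhibition vs vehicle.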
Test [5] is described as follows: NCI Yeast Anticancer Drug Screen. Data for the bub3 strain (AID 167). The conditions noted are these: S. cerevisiae bub3 mutant strain, at 50.0 µM, active compounds read high. In a few lines:
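In this screen, a yeast mutant lacking normal mitotic checkpoint function is challenged with compound. Relative growth versus vehicle gives the inhibition value.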

Test [6] can be described thus: NCI Yeast Anticancer Drug Screen. Data for the mlh1 rad18 strain (AID 175). As to conditions: S. cerevisiae mlh1 rad18 strain growth inhibition; at 50.0 µM; active compounds read high. In a few lines:
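A repair-deficient yeast strain is exposed to test compound, and growth is scored relative to vehicle-treated controls.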

This is part of a sample that, as a whole, favours compounds with a hit. Of some 79,000 tested, about 15% had one in any assay. Values without a mark were called inactive. The source made the active and inactive calls. Rule as the data show it: active = growth inhibition above about 70%; inactive = the rest.

For the molecule `CN(C)c1ccccc1CC(=O)Nc1ccccc1`, the growth inhibition in test [1] was -12.6%; in test [2], 4.45%; in test [3], -5.85%; in test [4], -21.8%; in test [5], 1.9%; in test [6], 3.1%.
With `COc1ccc(OC)c(C2=CCCCCC2)c1`, the growth inhibition in test [1] was 7.6%; in test [2], -6.15%; in test [3] it was 3.1%; in test [4] it was -22.1%; in test [5], -7.85%; in test [6] it was 13.5%.
In the case of `CNc1ccccc1C(N)=S`, the growth inhibition was 5.9% in test [1]; 2.5% in test [2]; -2.95% in test [3]; -26.1% in test [4]; -5.55% in test [5]; 11.8% in test [6].
Regarding `C=CC(=N)N`, the growth inhibition in test [1] was 12.3%; in test [2], 2.4%; in test [3] it was -5%; in test [4], 8.45%; in test [5], 6.6%; in test [6] it was 7.6%.
As for `O=C(CCC(NC(=O)OCc1ccccc1)C(=O)OCc1ccccc1)Nc1cccc(OCc2ccccc2)c1` (centres undefined), the growth inhibition was -16.2% in test [1]; -18.1% in test [2]; -1.15% in test [3]; -23.6% in test [4]; -20% in test [5]; -27.4% in test [6].
Regarding `COc1cccc(N=Nc2c(-c3ccccc3)nn(C(=S)S)c2C)c1`, the growth inhibition in test [1] was -2.6%; in test [2], 0.6%; in test [3], 17.6%; in test [4] it was -192%; in test [5] it was 19.3%; in test [6] it was 20.6%.
`O=C1NCC2(CCCCCC2)O1`: the growth inhibition in test [1] was 5.15%; in test [2] it was -0.65%; in test [3], 13.2%; in test [4], 4.95%; in test [5], -3.9%; in test [6] it was 6.15%.
Consider `CC1C2CC(C(S(=O)(=O)O)C2=O)C1(C)C` (centres undefined), for which the growth inhibition in test [1] was 9.25%; in test [2], -7%; in test [3] it was -32.5%; in test [4], 6.45%; in test [5], -36.8%; in test [6], -29.3%.
Consider `Cc1c2ccccc2nc(CSCCO)[n+]1[O-]`, for which the growth inhibition in test [1] was -10.8%; in test [2], -22.1%; in test [3], -7.95%; in test [4] it was -2.1%; in test [5], 5.5%; in test [6], -16.2%.
Regarding `COc1ccc(NC(=O)Oc2ccc3c(C)cc(=O)oc3c2)c(OC)c1` (tested in a mixture with another compound), the growth inhibition in test [1] is -3.7%; in test [2], -6.2%; in test [3] it was -22.6%; in test [4], -19.7%; in test [5], 1.8%; in test [6], 12.3%.
Take `CC(=O)c1c(-c2ccc(Cl)cc2)c(C#N)c(=S)n(C2OC(CO)C(O)C(O)C2O)c1C` (centres undefined): the growth inhibition is -2.85% in test [1]; -6.3% in test [2]; 6.15% in test [3]; 14.8% in test [4]; -5.15% in test [5]; 12.2% in test [6].
As to `COC1CC(N=[N+]=[N-])C(OC(=O)c2ccccc2)C(CBr)O1` (centres undefined), the growth inhibition in test [1] is 22.4%; in test [2], 18.1%; in test [3] it was 22.6%; in test [4] it was -4.4%; in test [5], 7.4%; in test [6] it was 19.6%.
Turning to `CC(C)(C)C1CCC(C2CC(C(C)(C)C)CCC2=O)CC1` (centres undefined), the growth inhibition in test [1] was 2.75%; in test [2], -8%; in test [3] it was 1.65%; in test [4] it was 5.15%; in test [5], 5.7%; in test [6] it was 27.8%.
On to `O=C(O)C(CS)NC1CC(=O)N(Cc2ccccc2)C1=O` (centres undefined), for which the growth inhibition is 1.95% in test [1]; 9.8% in test [2]; 18.6% in test [3]; -19.3% in test [4]; -1.55% in test [5]; -8.25% in test [6].
As to `O=[N+]([O-])c1ccc(CS(=O)(=O)c2ccccc2)o1`, the growth inhibition in test [1] was 21.4%; in test [2], -1.45%; in test [3], 24.5%; in test [4], -15.9%; in test [5], 1.15%; in test [6] it was 4.6%.
`CN(C)CCCN=C(N)N`: the growth inhibition in test [1] is 1.25%; in test [2] it was -20.9%; in test [3] it was -23.9%; in test [4], 20.4%; in test [5], -57.5%; in test [6], -4.1%.
Regarding `O=C(Nc1ccc(Cl)cc1)Nc1nnc(-c2ccccc2Br)o1`, the growth inhibition is 15.6% in test [1]; 18.6% in test [2]; 19.2% in test [3]; -15.4% in test [4]; -22.6% in test [5]; 8.3% in test [6].
Regarding `O=C(O)c1cc(S(=O)(=O)O)ccc1O`, the growth inhibition in test [1] was 9.7%; in test [2], 18%; in test [3], -9.9%; in test [4], -29.9%; in test [5] it was -16.7%; in test [6] it was -13.2%.
Regarding `CCCCCCCCN1N=CC(CC)C1CCC` (centres undefined), the growth inhibition in test [1] was 3.15%; in test [2], -11.8%; in test [3], 6.5%; in test [4], 11.3%; in test [5], -0.8%; in test [6], 1.45%.
On to `Nc1c(N=Nc2ccc(-c3ccc(N=Nc4ccc(O)c(C(=O)O)c4)cc3)cc2)cc(S(=O)(=O)O)c2ccccc12`, for which the growth inhibition in test [1] was 91.5% (active); in test [2], 96.6% (active); in test [3], 94.9% (active); in test [4], 93.3% (active); in test [5] it was 91% (active); in test [6], 93.1% (active).
With `COc1ccc(COC(=O)Oc2ccc(Cl)cc2)cc1OC`, the growth inhibition was 93.8% (active) in test [1]; 63.3% in test [2]; 50.7% in test [3]; 79.8% (active) in test [4]; 90.5% (active) in test [5]; 94.8% (active) in test [6].
Take `C=C(C)C(=O)OCCCCC`: the growth inhibition in test [1] is 8.7%; in test [2], 5.15%; in test [3] it was 4.45%; in test [4] it was 6.65%; in test [5], -3.55%; in test [6], 2.95%.
Turning to `COC(=O)C[C@](O)(CCCC(C)(C)O)C(=O)O[C@@H]1C(OC)=C[C@]23CCCN2CCc2cc4c(cc2[C@H]13)OCO4`, the growth inhibition is 51.2% in test [1]; 35.4% in test [2]; 43.2% in test [3]; 41% in test [4]; 43.3% in test [5]; 42.5% in test [6].
In the case of `CCCCCCCCCCCCCCCCCC(=O)OCC(COC1OC(CS(=O)(=O)O)C(O)C(O)C1O)OC(=O)CCCCCCCCCCCCCCCCC` (centres undefined), the growth inhibition is 23.6% in test [1]; 18.4% in test [2]; 7.2% in test [3]; 3.25% in test [4]; -1.95% in test [5]; 19.6% in test [6].
With `CC(CCCSC(=N)N)SC(=N)N` (centres undefined), the growth inhibition in test [1] was 4.9%; in test [2] it was -3.5%; in test [3], -0.3%; in test [4] it was 24.2%; in test [5] it was -2.2%; in test [6], 12.6%.
For `C1=Nc2ccccc2/C1=C/c1c[nH]c2ccccc12`, the growth inhibition in test [1] is 11.2%; in test [2], -10.1%; in test [3], 5.2%; in test [4] it was 17.9%; in test [5] it was 1.05%; in test [6], 17.9%.
In the case of `O=C(N/N=C/c1ccc(Cl)cc1Cl)C(O)(c1ccccc1)c1ccccc1`, the growth inhibition in test [1] is 17.4%; in test [2], 16.1%; in test [3] it was 10.2%; in test [4], 22.9%; in test [5], 10.7%; in test [6] it was 19.3%.
On to `CSc1nc(COC(=O)NC(C)C)c(COC(=O)NC(C)C)n1Cc1ccccc1`, for which the growth inhibition was 2.45% in test [1]; 3.7% in test [2]; 1.35% in test [3]; 1.65% in test [4]; 5.4% in test [5]; 2.5% in test [6].
For the molecule `COC(=O)NN=C1C(C)(C)C(=O)C1(C)C`, the growth inhibition in test [1] was -20.7%; in test [2] it was -21.8%; in test [3], -25.4%; in test [4] it was 6.05%; in test [5], -29.4%; in test [6] it was -20.1%.
For `c1ccc(C(c2ccccc2)c2ccccc2)cc1`, the growth inhibition in test [1] was -20.6%; in test [2] it was -20.4%; in test [3] it was -16.1%; in test [4], -10.3%; in test [5] it was -8.7%; in test [6] it was -23.6%.
For `O=c1c2ccccc2c2cc3nc4ccc([N+](=O)[O-])cc4c(=O)n3c3cccc1c23`, the growth inhibition in test [1] was -0.15%; in test [2], -2.65%; in test [3], -15.7%; in test [4] it was 6.15%; in test [5], -4.9%; in test [6], -10.4%.
For `CC(=O)OCC1OC(Sc2nc3ncnc(N)c3[nH]2)C(OC(C)=O)C(OC(C)=O)C1OC(C)=O` (centres undefined), the growth inhibition in test [1] is -0.55%; in test [2], -1.3%; in test [3] it was -18.9%; in test [4], -3.5%; in test [5], 4.5%; in test [6], -3.4%.
`NCCCCCS(=O)(=O)O`: the growth inhibition in test [1] is 17.4%; in test [2], -1.15%; in test [3], -0.85%; in test [4], 4.05%; in test [5], -0.65%; in test [6] it was 8.65%.
For `COc1ccccc1/C=N/NC(=O)CCCCCCCCC(=O)N/N=C/c1ccccc1OC`, the growth inhibition is 0.95% in test [1]; -4% in test [2]; -4.4% in test [3]; -11.2% in test [4]; -5.5% in test [5]; 14.5% in test [6].
For the molecule `CC(=O)NOCC1NC(=O)C(CONC(C)=O)NC1=O` (centres undefined), the growth inhibition in test [1] was 14%; in test [2], 18.1%; in test [3] it was -47.1%; in test [4], -3.4%; in test [5], -48.2%; in test [6], -54.6%.
In the case of `COC(=O)c1nc(N)nc(C(=O)OC)c1C(=O)c1cccs1`, the growth inhibition is -2.55% in test [1]; -9.05% in test [2]; -28.9% in test [3]; -24.8% in test [4]; -43% in test [5]; -20.9% in test [6].
With `OC1(CSc2ccccc2)CCCCC1`, the growth inhibition is 11.1% in test [1]; 22.2% in test [2]; 14.5% in test [3]; 1% in test [4]; -10.7% in test [5]; -33% in test [6].
On to `Cc1cc(Cl)c(=O)n(-c2ccc(Cl)cc2)n1`, for which the growth inhibition in test [1] is 27.3%; in test [2], -4.6%; in test [3], 9.45%; in test [4], 4.7%; in test [5] it was 15.3%; in test [6], 44.9%.
Consider `CC(=O)C1=CN(C)c2ccccc2S1`, for which the growth inhibition in test [1] is 29.6%; in test [2], 1.75%; in test [3], 12.2%; in test [4] it was -2.55%; in test [5] it was -12.8%; in test [6], 6.15%.

These data come from PubChem BioAssay (NCI).
